These results are taken from PubChem BioAssay (EPA / NIEHS).

Structures are written as SMILES. Where a structure was tested more than once in an assay, its records may differ in their call. Active and inactive are the calls of the source. How the source made its calls: active means hit-call score of the fitted dose curve at least 0.9, where 1 is the maximum; inactive means score below 0.9.

Experiment [1] in a line: CCTE_Harrill_HTTr_Apoptosis_MCF7: CCTE's 6-hour Apoptosis Assessment for the High-Throughput Transcriptomics (HTTr) Platform, in MCF-7 cells cultured in DMEM + 10% fetal bovine serum, Harrill Lab (AID 2284011). An outline of the steps:
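MCF-7 (DMEM + 10% FBS), 384-well; 8-pt dilution series, 6 h chemical exposure; caspase-3/7 activation via CellEvent Caspase 3/7 Green, HCI; bidirectional fit vs DMSO.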

Experiment [2] is described as follows: CCTE_Shafer_MEA_acute_burst_number: CCTE's Neural Acute Assay for Single-Electrode Bursts, Shafer Lab (AID 2284013). An outline of the steps: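 Burst totals were derived with adaptive spike detection (8x rms threshold) on filtered signals from rat cortical cultures; change relative to pre-treatment baseline after 40-min compound exposure (0.03-40 uM) was fitted in the negative direction against DMSO.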

A short description of experiment [3]: CCTE_Shafer_MEA_acute_burst_duration_mean: CCTE's Neural Acute Assay for Mean Burst Duration, Shafer Lab (AID 2284014).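 Further: hits are decreases in mean burst duration relative to DMSO controls.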 In short, it runs like this: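 Acute exposure of mature rat cortical networks (DIV 13 or 15) grown on microelectrode arrays to 0.03-40 uM compound. Mean burst duration compared with the 40-min pre-dose baseline over a 40-min post-dose recording at 37 C.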

A short description of experiment [4]: CCTE_Shafer_MEA_acute_interburst_interval_mean: CCTE's Neural Acute Assay for Mean Interburst Interval, Shafer Lab (AID 2284016).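 Further: percent change of mean interburst interval versus each well's own pre-dose baseline; curves fitted for decrease in interburst interval relative to DMSO.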 In short, it runs like this: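 Rat cortical cultures, DIV 13/15; 20 min equilibration, 40 min baseline, compound 0.03-40 uM, 40 min re-recording, 37 C. Spikes detected at 8x rms noise (300-5000 Hz band-pass). Endpoint: % change in interburst interval, fitted in loss direction vs DMSO.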

The nature of experiment [5]: CCTE_Shafer_MEA_acute_burst_percentage_mean: CCTE's Neural Acute Assay for Percentage of Spikes in a Burst, Shafer Lab (AID 2284017).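 On AC50: curve fitted for loss of signal so potency reflects decreased burst percentage.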 An outline of the steps:
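Rat cortical cultures, DIV 13/15, 37 C. Spikes detected at 8x rms noise (300-5000 Hz band-pass). Burst spikes/total spikes averaged across electrodes per well; % change post- vs pre-treatment (40 min each), loss-of-signal fit vs DMSO.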

Experiment [6] is described as follows: CCTE_Shafer_MEA_acute_burst_percentage_std: CCTE's Neural Acute Assay for Standard Deviation of Burst Percentage, Shafer Lab (AID 2284018).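 Further: fitted in the negative direction so actives lower burst percentage SD.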 In short, it runs like this: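 Primary rat cortical neurons on 16-electrode MEA wells were recorded 40 min at baseline (DIV 13 or 15), then 40 min after compound (0.03-40 uM), at 37 C. Well value is SD across electrodes of spikes-in-bursts/total spikes; endpoint is percent change, DMSO-referenced.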

The nature of experiment [7]: CCTE_Shafer_MEA_acute_per_network_burst_spike_number_mean: CCTE's Neural Acute Assay for Average Number of Spikes in a Network Burst, Shafer Lab (AID 2284019).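 On AC50: curve fitted for loss of signal so actives reduce spikes per network burst.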 An outline of the steps: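 Acute exposure of rat primary cortical networks (DIV 13/15) on MEAs; adaptive spike detection at 8x rms noise, 37 C. Percent change in spikes per network burst after 40 min with compound (0.03-40 uM), negative direction vs DMSO.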

The nature of experiment [8]: CCTE_Shafer_MEA_acute_per_network_burst_electrodes_number_mean: CCTE's Neural Acute Assay for Mean Number of Electrodes in a Network Burst, Shafer Lab (AID 2284021).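 Further: curves fitted for decreases only so hits reduce electrodes per burst.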 An outline of the steps: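 Primary rat cortical networks, mwMEA, 37 C. 20 min stabilization, 40 min baseline, compound 0.03-40 uM, 40 min re-record. Wells need >=10 active electrodes; percent change per well, negative fitting direction.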

A short description of experiment [9]: CCTE_Shafer_MEA_acute_network_burst_percentage: CCTE's Neural Acute Assay for Percentage of Network Bursts, Shafer Lab (AID 2284022).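 Further: curves fitted for loss so actives lower network burst percentage.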 In short, it runs like this: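 Readout is the fraction of spikes falling in network bursts, expressed as per-well percent change from a 40-min pre-exposure baseline. Primary rat cortical neurons on MEA were exposed to 0.03-40 uM compound on DIV 13 or 15 and recorded for 40 min at 37 C.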

A word on the AC50: it is the midpoint of the concentration-response curve, whichever way the signal moves. `N#Cc1c[nH]cc1-c1cccc2c1OC(F)(F)O2`: the outcome in experiment [1], in experiment [2], in experiment [3], in [4], in experiment [7] and in experiment [8] was inactive. Further, in [9], the result was inactive. The AC50 in experiment [5] is 20000 nM (active); in [6] it was 32400 nM (active).
`O=C(Nc1ccccc1-c1ccc(Cl)cc1)c1cccnc1Cl`: the outcome in [1], in experiment [2], in experiment [3], in experiment [4], in experiment [6] and in [7] was inactive. Also, the call in [8] and in experiment [9] was inactive. In addition, in [5], the half-maximal activity concentration (AC50) is 28500 nM (active).
With `CC1(C)C(C(=O)OC(C#N)c2cccc(Oc3ccccc3)c2)C1(C)C` (stereo not drawn), the result in experiment [1], in experiment [2], in [3] and in experiment [6] was inactive. Besides, the AC50 in [4] is 309 nM (active); in experiment [5] it was 1280 nM (active); in experiment [7], 74.9 nM (active); in [8], 120 nM (active); in experiment [9], 1540 nM (active).
Take `CNC(=O)Oc1cccc2ccccc12`: the result in experiment [1], in experiment [3], in experiment [4], in [5], in experiment [6] and in [7] was inactive. In addition, the molecule was called inactive in experiment [8] and in experiment [9].
Regarding `CCCCC(O)(Cn1cncn1)c1ccc(Cl)cc1Cl` (stereo not drawn), the result in experiment [1], in experiment [2], in experiment [3], in experiment [4], in experiment [5] and in experiment [6] was inactive. For the same molecule, the result in [7] and in [8] was inactive. In experiment [9], the AC50 was 2230 nM (active).
With `COP(=O)(OC)O/C(C)=C/C(=O)N(C)C`, in [1], the result was inactive.
For `CCNP(=S)(OC)O/C(C)=C/C(=O)OC(C)C` (stereo not drawn), the result in experiment [1] was inactive.
In the case of `Nc1c(Cl)c(F)nc(OCC(=O)O)c1Cl`, the result in [1], in [2], in experiment [3], in experiment [4], in experiment [5] and in experiment [6] was inactive. Also, the call in experiment [7], in [8] and in experiment [9] was inactive.
In the case of `CC(C)C1(C)N=C(c2ncccc2C(=O)O)NC1=O` (stereo not drawn), the outcome in experiment [1], in [2], in experiment [3], in [4], in experiment [5] and in experiment [6] was inactive. The call in [7], in [8] and in [9] was inactive.
As for `COCC(=O)N(c1c(C)cccc1C)C(C)C(=O)OC` (stereo not drawn), the outcome in experiment [1], in experiment [2], in experiment [3], in [4], in [5] and in [6] was inactive. For the same molecule, the outcome in experiment [7], in experiment [8] and in experiment [9] was inactive.
In the case of `C=C(C)CN(CC)c1c([N+](=O)[O-])cc(C(F)(F)F)cc1[N+](=O)[O-]`, the outcome in experiment [1], in experiment [2], in [3], in experiment [4], in [5] and in experiment [6] was inactive. The molecule was classed as inactive in experiment [7], in experiment [8] and in [9].
With `CN/C(=N\[N+](=O)[O-])NCc1cnc(Cl)s1`, the result in experiment [1], in experiment [2], in experiment [3], in [4], in [5] and in experiment [6] was inactive. For the same molecule, the molecule was called inactive in experiment [7], in experiment [8] and in experiment [9].
Take `CC(C)N1C(=O)c2ccccc2NS1(=O)=O`: the result in [1], in experiment [2], in experiment [3], in [4], in experiment [5] and in experiment [6] was inactive. The call in experiment [7], in experiment [8] and in experiment [9] was inactive.
Turning to `COP(=S)(OC)SCn1nnc2ccccc2c1=O`, the outcome in experiment [1], in experiment [2], in experiment [3], in experiment [4], in experiment [5] and in experiment [6] was inactive. The outcome in [7], in [8] and in experiment [9] was inactive. In addition, in experiment [7], the AC50 is 24100 nM (active).
For `CCOP(=S)(OCC)Oc1nc(Cl)n(C(C)C)n1`, the outcome in experiment [1] was inactive.
With `CCOC(=O)C(C)OC(=O)c1cc(Oc2ccc(C(F)(F)F)cc2Cl)ccc1[N+](=O)[O-]` (stereo not drawn), the result in [1], in experiment [2], in experiment [3], in experiment [4], in experiment [5] and in [6] was inactive. Also, the call in experiment [7], in experiment [8] and in experiment [9] was inactive.
`CO/N=C(/C1=NOCCO1)c1ccccc1Oc1ncnc(Oc2ccccc2Cl)c1F`: the result in [1], in [2], in experiment [3], in experiment [4], in experiment [6] and in experiment [7] was inactive. Further, the outcome in experiment [8] and in [9] was inactive. The AC50 in [5] is 20000 nM (active).
Consider `Cc1ccc(N=CN(C)C=Nc2ccc(C)cc2C)c(C)c1`, for which the result in experiment [1], in [2], in [5], in experiment [6] and in experiment [8] was inactive. Besides, the AC50 in experiment [3] was 4210 nM (active); in experiment [4], 160 nM (active); in experiment [7] it was 427 nM (active); in experiment [9], 20000 nM (active).
